Compounds with a hit are over-represented: about 21% of the library has one in this group of screens.
Pf growth 48h = P. falciparum growth inhibition at 48 hours (one generation). P. falciparum luciferase growth in erythrocytes, 48 h. Potency, µM (series often up to 28.7 µM), inactives show at the highest dose activity change, negative = inhibition, actives largely listed as inhibitors. 310,000 compounds, 5.9% hits; further: potency means the concentration at half of the fitted maximal effect; on the % scale 0 is the no-effect control and ±100 the full control effect
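Cell-based growth assay: transgenic P. falciparum expressing firefly luciferase, cultured in red cells within RPMI 1640 containing 0.5% w/v Albumax, 24 mM bicarbonate and gentamycin. A drop in luciferase activity indicates inhibition.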
Pf growth 96h = P. falciparum growth inhibition at 96 hour, primary screen for plastid delayed-death inhibitors. 320,000 compounds, 6.9% hits. AID 504834. P. falciparum luciferase reporter growth, 96 h. Potency, µM (top dose mostly 28.7 µM), without a hit: at the top dose activity change, negative = inhibition, actives largely listed as inhibitors; further: potency means the concentration at half of the fitted maximal effect; on the % scale 0 is the no-effect control and ±100 the full control effect
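P. falciparum expressing integrated firefly luciferase, in erythrocytes at 2% hematocrit, 0.05% parasitemia, incubated with compounds 96 h at 37 C, 5% CO2. Growth inhibition read as loss of luminescence; two-generation exposure targets delayed-death apicoplast inhibitors.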
Cycloheximide cs = counter-screen for Shiga toxin inhibitors: cycloheximide protein synthesis inhibition. 300,000 compounds, 12% hits. max response, %. cell reporter, cycloheximide protein synthesis inhibition counterscreen; in the data active means max response mostly above about 13%, no sharp cut-off; inactive means mostly below about 14%; further: read at 38.3 µM for the half of the compounds with a filed dose; 0% is about no effect
Shiga inhibitor = blocks Shiga toxin action in Vero cells. AID 2315. inhibition, % at 38.7 µM. Vero cells, Shiga toxin protein synthesis inhibition reporter. 290,000 compounds, 9.2% hits; in the data active means inhibition mostly above about 28%, no sharp cut-off; inactive means mostly below about 43%; further: 0% is about no effect
* marks the source's active call; other numbers are inactive results; i = inactive; ? = inconclusive; / = not tested or not shown. Unless noted, the call rests on the fitted dose curve; in most records, active means well fitted inhibition curve with a large enough effect; inconclusive means small, poorly fitted or top-dose-only effect, or another doubt; inactive means no such curve, though single readings can be large or run the other way.

SMILES	Pf growth 48h	Pf growth 96h	Cycloheximide cs	Shiga inhibitor
Cc1cc(C)c2c(CC(=O)NNC(=O)c3ccccc3)coc2c1	5.8%	-17.4%	-1.5	-4.4
FC(F)(F)c1cc(N2CCNCC2)c2ccccc2n1	6.4%	-16.4%	0.9	4.1
COc1ccc(Cl)cc1NS(=O)(=O)c1c(C)[nH]c(C)c1C(=O)N1CCCCC1	-9.6%	8.3%	-2.2	-15.9
COc1ccc(CN2CC(=O)N3[C@H]4c5ccc(OC)cc5OC[C@@H]4[C@H](c4ccccc4)[C@]3(C)C2=O)cc1	4.65µM*	?	/	/
COc1cccc(C(=O)OCC(=O)c2c(N)n(C)c(=O)n(C)c2=O)c1	-23.3%	3.2%	/	/
Cn1cc(C(=O)N/N=C/c2ccc3c(c2)OCO3)c2ccccc21	9.9%	-7.2%	39.8*	57.9*
Cc1cc(NC(=O)c2ccc(Cl)cc2Cl)no1	171.0%	3.7µM*	42.1*	/
Cc1nnc(SCc2ccc3c(c2)OCO3)s1	/	194.1%	80.7*	142.5*
COc1ccc(N2C(=O)CCC(C(=O)O)C2c2ccc(F)cc2)cc1 (stereo not drawn)	4.1%	2.62µM*	-3.4	-15.1
O=C(c1ccc(-n2c(SCc3cccc(F)c3)nc3ccccc3c2=O)cc1)N1CCOCC1	?	30.5%	-5.3	-11.6
COc1ccccc1NS(=O)(=O)c1cc(C(=O)NCC(c2ccco2)N2CCCCC2)ccc1C (stereo not drawn)	11.7µM*	8.28µM*	/	/
Cn1cc(S(=O)(=O)N2CCc3ccccc32)cc1C(=O)NC(C)(C)C	?	5.8%	1.0	-1.0
CC(C)C(=O)NCCc1c[nH]c2ccccc12	19.4%	?	5.5	2.3
CCC(CC)NC(=O)Cc1ccc(S(=O)(=O)N2CCOCC2)s1	/	-17.8%	-4.7	-2.5
CCCN1CCN(C(=O)C(NC(=O)c2ccco2)C(C)C)CC1 (stereo not drawn)	-1.2%	29.6%	-3.9	26.6
Cc1ccc(C(=O)Nc2cccc(C(F)(F)F)c2)cc1Nc1cncnc1	0.9%	11.7µM*	0.9	8.3
CC(C(=O)Nc1ccc2c(c1)OCCO2)N1CCN(C(=O)c2ccco2)CC1 (stereo not drawn)	/	?	-2.1	2.6
O=C(Nc1cccc(C(=O)Nc2ccc(Br)cc2)c1)c1ccccc1	11.1%	40.3%	15.5*	24.9
CC(C)Cn1cc(C(=O)N2CCN(c3ccccn3)CC2)c2c3ccccc3n(C)c2c1=O	7.38µM*	9.28µM*	-1.0	2.4
O=C(Nc1ccc(Br)cc1)c1cc(-c2cccs2)on1	111.9%	-4.6%	22.2*	114.4*
CC(Cl)C(=O)c1ccc2c(c1)CCN2C(=O)C1CC1 (stereo not drawn)	-25.1%	?	20.8*	44.1
COc1ccccc1-n1c(SCC(=O)O)nc2c(sc(=S)n2-c2ccc(Cl)c(C)c2)c1=O	?	25.1%	-3.2	23.3
O=C(Cc1ccc(S(=O)(=O)N2CCOCC2)s1)NNC(=O)c1ccccc1Cl	-13.6%	?	/	/
Nc1c(-c2ccccc2)cnc2cc(-c3ccccc3)nn12	474.2%	?	23.9*	35.7*
Cc1ccc(-c2csc3nc4cc(C(N)=O)ccc4c(=O)n23)cc1	-17.2%	-8.5%	-1.1	-3.4
SMILES	Pf growth 48h	Pf growth 96h	Cycloheximide cs	Shiga inhibitor
CC(=O)Nc1c2c(nn1-c1ccc(C)cc1C)CSC2	?	10.4µM*	-3.8	-0.1
COc1ccc(C(=O)CCC(=O)O)cc1	/	?	-0.9	20.7
O=C(NCc1ccco1)c1ccc2[nH]c(=O)c(=O)[nH]c2c1	21.0%	41.2%	-3.9	-5.3
CC(C)(C)C(=O)Nc1nc(-c2ccccc2)ns1	i	i	58.2*	84.3*
C=C(C)COc1ccc2c(C)c(CCC(=O)NC3CC3)c(=O)oc2c1	10.4µM*	10.4µM*	21.6*	19.4
CCCOc1cccc(C2C(C(=O)c3ccc(C)o3)=C(O)C(=O)N2c2nc(C)c(C(C)=O)s2)c1 (stereo not drawn)	-17.9%	?	1.0	-7.8
COc1ccc(/C=N/NC(=O)c2cc(C)n(-c3ccccc3)c2C)cc1OC	29.0%	-20.0%	25.2*	87.0*
Cc1[nH]c2ccccc2c1/C=N/NC(=O)c1cc(-c2ccccc2)n[nH]1	?	?	8.3	-4.6
C=CCOC(=O)C1=C[C@@H](c2csc3ccccc23)C[C@@H](OCc2ccc(CO)cc2)O1	?	13.1µM*	7.4	-1.3
CCn1c(NC(=O)c2ccccc2)nc2ccccc21	11.7µM*	10.4µM*	30.6*	86.4*
CCCCc1ccc(-c2ccc(C)cc2O)nc1	/	22.6%	24.8*	58.3*
Cc1nn(CCCC(=O)NC2CCC(C)CC2)c(=O)c2nn(-c3ccccc3)c(C)c12 (stereo not drawn)	?	?	11.0	-4.5

Compound activity (PubChem BioAssay)
